Experimental findings from PubChem BioAssay AID651965 (National Center for Advancing Translational Sciences (NCATS), 2013) are described below.

Among all 340,000 compounds or so, about 6,400 (1.9%) were called active. Not shown: some 4% with an inconclusive outcome. Calls come from the whole dose curve; as a rule, active = well fitted falling curve with a large enough effect; inconclusive = small, poorly fitted or top-dose-only effect; inactive = no such curve, though single readings can be large or run the other way. This excerpt belongs to a sample that is enriched for actives.
Potency is the fitted concentration of half-maximal effect.

In this assay the target is ATP-dependent Clp protease proteolytic subunit (Bacillus subtilis (strain 168)) (UniProt P80244). Put plainly: qHTS Assay for Activators of ClpP. Note: the source files actives as falling curves though it sought activators and does not explain the sign; nearly all actives have a fitted effect of over 65% in size. The settings on record: purified B. subtilis ClpP, FRET peptide cleavage, 20 min; series mostly up to 57.5 µM; activity change, negative = active: at the top concentration. In a few lines: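 FRET quenching reversal measured ClpP activation: 10 microg/mL B. subtilis ClpP at pH 8 with the FRET-FV decapeptide, read at 430 nm after 320 nm excitation. The 20-min minus 0-min signal was scaled between DMSO/no-enzyme wells and ADEP (5.8 microM final).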
Chain of ATP-dependent Clp protease proteolytic subunit (Bacillus subtilis (strain 168)) (P80244 whole entry, looked up): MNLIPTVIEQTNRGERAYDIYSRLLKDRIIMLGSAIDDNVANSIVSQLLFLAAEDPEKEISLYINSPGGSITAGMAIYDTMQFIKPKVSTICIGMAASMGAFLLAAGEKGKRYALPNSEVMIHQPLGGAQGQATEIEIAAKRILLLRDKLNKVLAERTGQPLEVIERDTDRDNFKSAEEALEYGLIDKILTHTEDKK
Take `O=C(NCCCc1ccccc1)c1ccc2c(c1)sc1nc(-c3ccc(F)cc3)cn12`: the “activity change, negative = active” value was 4.44% (inactive). The same measure, in the same setting: to `COc1cc2nc(N3CCCN(C)CC3)nc(NC3CC3)c2cc1OC` belongs 4.13% (inactive). With `CCCCCn1nnnc1-c1nc2cc3ccccc3cc2[nH]c1=O`, the “activity change, negative = active” value is -3.31% (inactive). On the same count and under the same terms, to `CCOC(=O)[C@]12CCCC=C1N(Cc1ccc3c(c1)OCO3)C(=O)[C@H](CC(=O)NCc1cccs1)C2` belongs -3.13% (inactive).

For `NCCCCC(C(=O)O)N(C(=O)OCc1ccccc1)C(=O)OCc1ccccc1` (centres undefined), the “activity change, negative = active” value is -1.15% (inactive).

Take `S=c1[nH]c(=S)c2n[nH]nc2[nH]1`: the “activity change, negative = active” value was 0.104% (inactive).

Regarding `O=C(c1ccc2c(=O)n(Cc3ccco3)c(=S)[nH]c2c1)N1CCCC1`, the “activity change, negative = active” value is -0.0374% (inactive). Same read-out and setting: to `O=C(Nc1cc(-c2nc3ncccc3o2)ccc1Cl)c1ccco1` belongs -16.7% (inactive); to `O=C(Nc1cccc(-c2nc3ncccc3o2)c1)c1ccco1`, -19.3% (inactive). In the case of `O=C(Nc1ccc2oc(-c3ccc4ccccc4c3)nc2c1)c1cccs1`, the Potency is 3.55 µM (active). As for `C[C@@H]1Cn2cnc(C(=O)Nc3ccc(CNC(=O)OC(C)(C)C)cc3)c2C(=O)N1`, the “activity change, negative = active” value was -2.12% (inactive). Still for that read-out and setting: to `CC1CN(C(=O)c2cccc(NS(=O)(=O)c3ccc(Br)cc3)c2)CC(C)O1` (centres undefined) belongs -1.89% (inactive); to `COc1ccc(COC[C@H](CC(C)C)N2CCN(C(=O)c3cccc(C(F)(F)F)c3)CCC2=O)cc1`, -2.62% (inactive).

As for `CCCCCc1c(-c2ccc(OC)c(OC)c2)ncn1CCc1ccccc1OC`, the “activity change, negative = active” value is -22.3% (inactive). On to `O=S(=O)(c1ccc(Br)cc1)c1nnn2c1nc(NC1CCCCCC1)c1sccc12`, for which the “activity change, negative = active” value is -4% (inactive). For `COc1ccc(OCc2ccc(-c3nc(C#N)c(N4CCN(c5ccccc5)CC4)o3)o2)cc1`, the “activity change, negative = active” value is -10.7% (inactive).

For the molecule `COc1nc(-c2ccc(Cl)cc2)ccc1-c1noc(-c2cccs2)n1`, the Potency is 14.1 µM (active). For the molecule `Cc1occc1C(=O)Nc1nnc(-c2ccncc2)s1`, the Potency is 31.6 µM (active). On to `O=C(C(=O)N1CCC(c2ccccc2)CC1)c1ccccc1`, for which the “activity change, negative = active” value was -1.51% (inactive). Still for that read-out and setting: to `COC(=O)[C@]12CCCCC=C1N(Cc1ccco1)C(=O)[C@H](CC(=O)NCC1CCCCC1)C2` belongs -3.97% (inactive); to `C[C@H](NC(=O)[C@@H]1CCCN1C(=O)[C@@H]1CCCN1C(=O)c1ccccc1)c1ccccc1`, -0.114% (inactive). As to `CCN(CC)CCCNC(=O)CCn1nc(-c2ccc(Cl)cc2)ccc1=O`, the “activity change, negative = active” value was -0.753% (inactive). Same read-out and setting: to `CCc1ccc(-c2cc3c(=O)n(CC(=O)NCCCN4CCN(Cc5ccccc5)CC4)nc(C)n3n2)cc1` belongs 4.35% (inactive).

With `CCc1nc2c(OCc3ccc(C(F)(F)F)cc3)cccn2c1N(C)C(=O)CC(C)C`, the “activity change, negative = active” value was 1.18% (inactive). Still for that read-out and setting: to `CCN(CCCNC(=O)c1cc2cc3cc(OC)ccc3nc2s1)c1ccccc1` belongs -0.725% (inactive). Consider `CN(C)CCCNC(=O)c1ccc2[nH]c3ccccc3c2c1`, for which the Potency is 12.6 µM (active). In the case of `CC(C)(C)OC(=O)N(Cc1ccco1)S(=O)(=O)c1ccccc1Br`, the “activity change, negative = active” value was -0.306% (inactive).

For `CC1(C)OC(=O)C2=C(C[C@@H](C3CCCC3)O[C@@H]2c2ccc(Cl)cc2)O1`, the “activity change, negative = active” value is 0.621% (inactive). Regarding `COC(=O)[C@@]12C[C@@H](CC(=O)N3CCC(c4ccccc4)CC3)C(=O)N(Cc3ccccc3)C1=CCC(C)(C)C2`, the “activity change, negative = active” value is 1.79% (inactive).

Consider `CNc1cncc(-c2cccc(C(=O)N3CCOCC3)c2)n1`, for which the “activity change, negative = active” value was 4.52% (inactive). Consider `CC1CCCN(c2nc3c(S(=O)(=O)c4ccc(C(C)C)cc4)nnn3c3ccsc23)C1` (centres undefined), for which the “activity change, negative = active” value is -6.42% (inactive). Regarding `COc1ccc(C(C)C)cc1-c1ccc2nncn2c1`, the “activity change, negative = active” value was -17% (inactive). Turning to `FC(F)(F)c1cccc(-c2cc3ccccc3nc2N2CCCC2)c1`, the Potency was 31.6 µM (active). In the case of `Cc1cc(=O)oc2cc(OCC3CC(c4ccccc4Cl)=NO3)ccc12` (centres undefined), the Potency is 28.2 µM (active). `NC(=O)Nc1ccc(/C=C/c2ccnc3ccccc23)cc1`: the “activity change, negative = active” value was -16.4% (inactive).

On to `COCCN(CCOC)c1nc(N)c2c(N)nc3c(c2c1C#N)CC(=O)N3Cc1ccc(Cl)cc1`, for which the Potency is 3.16 µM (active). As to `CCOc1ccc(NS(=O)(=O)c2ccc(C(=O)NC3CCN(Cc4ccccc4)CC3)cc2)cc1`, the Potency is 28.2 µM (active).

Regarding `CN(C)c1cccc2ccccc12`, the “activity change, negative = active” value is 4.23% (inactive). With `O=C1CC2(CCCCC2)Oc2ccc(OCC(=O)N3CCOCC3)cc21`, the Potency is 10 µM (active). As for `C/C=C/NNC(=O)Cc1ccc(OC)cc1`, the “activity change, negative = active” value is -0.261% (inactive). The same measure, in the same setting: to `CC1(C)Cc2ccccc2-c2c[nH]c(=O)n21` belongs -8.9% (inactive). For `Cc1ccc(-c2cc(C(F)(F)F)n3ncc(C(=O)N4CCCCC4c4cccnc4)c3n2)cc1` (centres undefined), the “activity change, negative = active” value is -17.6% (inactive). Same read-out and setting: to `CCOC(=O)CSC1=Nc2ccccc2C2=NC(CCC(=O)NCc3ccc(F)cc3)C(=O)N12` (centres undefined) belongs 4.54% (inactive). Consider `O=C(N/N=C\C1CC=CCC1)c1ccc(Br)o1` (centres undefined), for which the “activity change, negative = active” value is -1.65% (inactive). The same measure, in the same setting: to `O=C(NC(c1ccc(Cl)cc1)c1cnccn1)C1CCN(Cc2ccc(Cl)cc2)CC1` (centres undefined) belongs 0.881% (inactive). As for `Fc1cccc(Cc2c(-c3ccc(Cl)cc3)nc3ccc(Cl)cn23)c1`, the “activity change, negative = active” value is 3.62% (inactive). Still for that read-out and setting: to `O=C(Nc1cccc2cccnc12)c1ccc2sc([C@H]3C[C@H](O)[C@@H](CO)O3)nc2c1` belongs -2.17% (inactive); to `CCCCCc1c(Cc2ccccc2)ncn1CCc1ccccc1OC`, -1.82% (inactive). On the same count and under the same terms, to `O=C(Nc1nnc([C@H]2C[C@H](O)[C@@H](CO)O2)s1)c1cccc(Cl)c1` belongs -3.52% (inactive).

For the molecule `Cc1ccc(C2CCN(C(=S)Nc3cccc(Cl)c3)C2)cc1` (centres undefined), the “activity change, negative = active” value was 1.03% (inactive).

As for `COc1ccc(C(NC(=O)C2CCN(CCCc3ccccc3)CC2)c2cccs2)cc1` (centres undefined), the “activity change, negative = active” value was 0.0312% (inactive). On the same count and under the same terms, to `Cc1ccccc1OCc1ccc(-c2nc(C#N)c(N3CCCCC3)o2)o1` belongs 3.92% (inactive); to `CC1CC(C)CN(c2oc(-c3ccc(OCc4ccc(Cl)cc4)cc3)nc2C#N)C1` (centres undefined), -0.166% (inactive).

`O=S(=O)(c1cccc(C(F)(F)F)c1)N1c2ccccc2-n2cccc2C1c1cccnc1` (centres undefined): the “activity change, negative = active” value was -9.99% (inactive). On the same count and under the same terms, to `CN(C)c1ccc(/C=N\Nc2ccc([N+](=O)[O-])cc2[N+](=O)[O-])cc1Cl` belongs -1.21% (inactive); to `O=C(Nc1ccc(Cl)cc1)c1cnn2c1NC(=C1CC1)C=C2C(F)F`, -2.47% (inactive); to `CC(C)(C)c1ccc(S(=O)(=O)NC(=O)C2(C)CCN2C(=O)CC2CC2)cc1` (centres undefined), -1.69% (inactive).

Regarding `Cn1c(=O)c2[nH]c(NCC3CCCO3)nc2n(-c2ccccc2)c1=O` (centres undefined), the Potency is 28.2 µM (active).

For `N#Cc1nc(COc2ccc(Cl)cc2)oc1N1CCCC1`, the “activity change, negative = active” value is -2.25% (inactive). Turning to `COc1ccc2oc(=O)c(C(=O)O)cc2c1`, the Potency was 20 µM (active). Regarding `CCOc1ccc(NC(=O)c2c(NC(=O)Cc3ccccc3)sc3c2CCCCC3)cc1`, the “activity change, negative = active” value is -1.14% (inactive). Same read-out and setting: to `O=C(Cc1ccccc1)Nc1sc2c(c1C(=O)Nc1ccc(Br)cc1)CCC2` belongs 0.382% (inactive). `O=C(Cn1c(-c2cccs2)cc2ccccc21)NCCc1ccc(Cl)cc1`: the Potency was 20 µM (active). Consider `CC(C)(O)C1=C[N+](=O)CC=C1`, for which the “activity change, negative = active” value was 1.51% (inactive). In the case of `CN(CCc1ccccn1)S(=O)(=O)c1ccc2c3c(cccc13)C(=O)N2`, the Potency is 25.1 µM (active). For the molecule `COC(=O)C[C@@H]1C=C[C@@H](NC(=O)c2cccnc2)[C@@H](CO)O1`, the “activity change, negative = active” value is -0.211% (inactive). Same read-out and setting: to `COc1ccc(CCNc2nc(-c3ccc(Cl)cc3)cc(C(F)(F)F)n2)cc1OC` belongs -9.59% (inactive); to `COc1ccc(-c2c(C)nn3c(N4CCC(C(=O)NCCC(C)C)CC4)cc(C)nc23)cc1OC`, -0.514% (inactive).

With `CC(C)C1CC2=C(C(=O)OC(C)(C)O2)C(c2ccc(F)cc2)O1` (centres undefined), the “activity change, negative = active” value is 1.5% (inactive).
